Screens as filed in PubChem.
HT1080-NT tox = qHTS for induction of synthetic lethality in tumor cells producing 2HG: qHTS for the HT-1080-NT fibrosarcoma cell line. hit rate 1.6% among 360,000. Potency, µM (series often up to 46.1 µM), hits mostly cytotoxic. HT-1080-NT fibrosarcoma viability, CellTiter-Glo ATP luminescence, 48 h;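 further: NT is the 2HG producing partner of a matched IDH1 knockdown line; nearly all actives have a fitted effect of over 55% in size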
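Compounds were tested in concentration-response format on HT-1080-NT cells for 48 hours at 37 degrees C. Cell viability came from CellTiter-Glo luminescence; curves were classified by r2, response magnitude and activity.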
IL-1B inflam inh = qHTS for Inhibitors of Inflammasome Signaling: IL-1-beta AlphaLISA Primary Screen; THP-1 LPS/ATP IL-1B secretion, AlphaLISA, 16 h; active compounds read low; activity change, % at 57.5 µM; hit rate 4.7% among 360,000; AID 743279, 2014; in the data active means activity change below about -50%; inconclusive means mostly about -30% to -49%
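Secreted IL-1B measured by AlphaLISA bead assay after 16 h compound exposure of THP-1 cells; compounds (final up to 57.5 uM) added 1 h before LPS (250 ng/mL) and ATP (1.25 mM) stimulation; lower signal means less secretion.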
HT1080 IDH1KD tx = qHTS for induction of synthetic lethality in tumor cells producing 2HG: qHTS for the HT-1080-IDH1KD cell line; HT-1080 IDH1 knockdown viability, ATP luminescence, 48 h; AID 686971, 2013; hit rate 2% among 360,000; Potency, µM (highest dose often 46.1 µM), usual class: cytotoxic
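In this qHTS, HT-1080 cells depleted of IDH1 are exposed for 48 h at 37 °C to compound titrations. Toxicity is scored from CellTiter-Glo luminescence, with DMSO as full viability and medium alone as none.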
DT40 TDP1 no CPT = qHTS for Inhibitors of human tyrosyl-DNA phosphodiesterase 1 (TDP1): qHTS in cells in absence of CPT; DT40 Tdp1-/- hTDP1 cells, no CPT, ATP luminescence, 48 h; Potency, µM (highest dose often 46.2 µM), most hits filed as inhibitors; hit rate 15% among 420,000; AID 686978, 2013; further: nearly all actives have a fitted effect of over 55% in size
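Chicken DT40 Tdp1-/- cells complemented with human TDP1, screened without camptothecin (DMSO vehicle only), 400 cells/well. Compounds pin-transferred, cells incubated at 37 °C for at least 48 hr. Growth read as ATP-dependent luminescence (CellTiter-Glo, 30 min at RT).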
DT40 TDP1 CPT = qHTS for Inhibitors of human tyrosyl-DNA phosphodiesterase 1 (TDP1): qHTS in cells in presence of CPT. chicken DT40 Tdp1-/-;hTDP1 cells + 20 nM CPT, ATP luminescence, 48 h. hit rate 12% among 420,000. AID 686979, 2013. Potency, µM (highest dose often 46.2 µM), actives largely listed as inhibitors; further: nearly all actives have a fitted effect of over 55% in size
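Chicken DT40 Tdp1-/- cells complemented with human TDP1, 400 cells/well, exposed to compounds plus 20 nM camptothecin for at least 48 h at 37 C; viability read as ATP content by CellTiter-Glo luminescence.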
12-LOX inh = Primary qHTS assay for inhibitors of human arachidonate 12S-lipoxygenase (ALOX12): Round 2; Polyunsaturated fatty acid lipoxygenase ALOX12 (Homo sapiens), P18054; purified 12hLO, xylenol orange hydroperoxide absorbance; Potency, µM (top dose mostly 108 µM), actives largely listed as inhibitors; hit rate 1.1% among 580,000; AID 1671190, 2021
Target sequence (P18054 whole entry, looked up): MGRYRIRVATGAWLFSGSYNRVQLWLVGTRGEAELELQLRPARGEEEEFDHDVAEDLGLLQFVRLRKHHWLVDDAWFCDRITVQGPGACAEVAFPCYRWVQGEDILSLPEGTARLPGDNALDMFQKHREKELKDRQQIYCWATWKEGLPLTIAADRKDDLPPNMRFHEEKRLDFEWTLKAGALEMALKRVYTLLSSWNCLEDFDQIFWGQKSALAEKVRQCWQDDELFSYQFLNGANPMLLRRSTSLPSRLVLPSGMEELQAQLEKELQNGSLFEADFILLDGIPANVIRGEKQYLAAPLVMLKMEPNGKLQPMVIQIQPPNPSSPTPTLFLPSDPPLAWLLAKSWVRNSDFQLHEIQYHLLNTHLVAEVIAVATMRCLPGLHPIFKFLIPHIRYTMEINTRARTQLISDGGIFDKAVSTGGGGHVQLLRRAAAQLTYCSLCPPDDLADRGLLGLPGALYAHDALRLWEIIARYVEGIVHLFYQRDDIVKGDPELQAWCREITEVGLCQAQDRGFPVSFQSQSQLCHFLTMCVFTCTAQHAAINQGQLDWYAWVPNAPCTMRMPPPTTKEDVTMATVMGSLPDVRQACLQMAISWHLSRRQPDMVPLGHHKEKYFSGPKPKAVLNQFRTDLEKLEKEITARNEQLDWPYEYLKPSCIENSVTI
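Purified human 12hLO (150 nM final) in 25 mM Hepes, 0.01% Triton X-100, pH 7.0 was preincubated 15 min at room temperature with compound. Then 40 uM arachidonic acid was added, 30 min. Hydroperoxide was read by Fe-XO absorbance ratio 573/405 nm.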
A number is an active result; 0 = inactive; ? = inconclusive; - = no result shown; [ ] = another dose, or the depositor's remark. Only a selection was taken, and hits are over-represented in it overall. Unless noted, the call rests on the fitted dose curve; in most records, active means well fitted curve in the direction sought with a large enough effect; inconclusive means small, poorly fitted or top-dose-only effect, or another doubt; inactive means no such curve, though single readings can be large; an effect the other way counts as inactive or inconclusive.

SMILES	HT1080-NT tox	IL-1B inflam inh	HT1080 IDH1KD tx	DT40 TDP1 no CPT	DT40 TDP1 CPT	12-LOX inh
Cc1ccc(C)c(N2CCN(C(=O)c3cc(S(=O)(=O)N4CCOCC4)cn3C)CC2)c1	0	0	0	?	?	0
COc1ccccc1-c1cc2nc(NCCc3ccc(S(N)(=O)=O)cc3)ccn2n1	0	-68	0	21µM	?	0
CC1(C(=O)NCc2ccc(C(F)(F)F)cc2)CCN1Cc1c(F)cccc1F (centres undefined)	0	0	0	?	16µM	0
COCC(=O)NC1CCC12CCN(Cc1cccc(OC)c1)CC2 (centres undefined)	-	-	-	-	-	0
COc1cc(/C=C2\SC(=S)N(Nc3ccccc3)C2=O)ccc1O	0	0	0	?	?	?
COc1cc(/C=C(/C#N)c2nc3ccccc3[nH]2)ccc1OCc1ccccc1	-	-	-	-	-	0
CCOC(=O)C1=C(CC)Nc2ccccc2N=C1NC(=O)c1ccc(S(=O)(=O)N(C)C)cc1	0	0	?	5.8µM	7.3µM	0
CC(=O)Nc1ccc(S(=O)(=O)N2CCN(Cc3cccc([N+](=O)[O-])c3)CC2)cc1	0	0	0	23.1µM	?	?
Cc1ccc(C)c(Oc2nc(-c3ccncc3)nc3ccccc23)c1	-	-	-	-	-	0
Cc1nnc(N2CCC(C(=O)NCc3ccc(F)cc3)CC2)c2nn(-c3ccc(Cl)cc3)c(C)c12	-	-	-	?	16µM	?
O=S(=O)(c1ccccc1)N1CCC(Oc2ccc(-n3cnnn3)cc2)CC1	0	0	0	?	?	0
Clc1ccc(N/N=C/c2ccccc2)cc1Cl	-	-	-	-	-	2.2µM
COc1cc(Cl)c(C)cc1NC(=O)CSC	0	0	0	0	0	0
Cc1cc([N+](=O)[O-])ccc1-c1ccc(/C=N/NC(=O)c2ccc(Br)o2)o1	0	?	0	?	?	0
CN1OC[C@@H]2CN(C(=O)C(C)(C)C)[C@H](c3cccc(-c4ccccc4)c3)C[C@@H]21	0	0	0	0	0	0
Cc1noc(NS(=O)(=O)c2ccc(NC(=O)COc3ccc(C#N)cc3)cc2)c1C	0	0	0	0	0	0
COc1cc(-c2ccccc2)nc(N)n1	0	0	0	0	0	0
O=CN1Cc2nc3ccccc3n2-c2cc(Br)ccc21	-	-	-	-	-	0
Cc1cnc(CNc2ncnc3ccc(-c4ccc5c(c4)OCO5)cc23)cn1	-	-	-	?	?	0
CC(C)(C)c1ccc(OCCC(=O)NCC(c2cccs2)N2CCOCC2)cc1 (centres undefined)	0	0	0	?	0	0
O=C1CCCCC(Cc2ccccc2)(C(=O)NCCc2ccccc2)N1 (centres undefined)	-	-	-	-	-	0
CCOc1ccc2[nH]c(=O)c(CN(Cc3nnnn3Cc3ccco3)C3CCCCC3)cc2c1	0	0	0	11.6µM	?	?
Cc1ccc(C)c(C(=O)COC(=O)c2cc(=O)c3ccccc3o2)c1	-	-	-	-	-	0
OC(c1cccc(Cl)c1Cl)C(F)(F)F (centres undefined)	-	-	-	-	-	0
O=C(c1ccccc1F)N1CCCN(c2nc3ncccc3o2)CC1	-	-	-	-	-	0
SMILES	HT1080-NT tox	IL-1B inflam inh	HT1080 IDH1KD tx	DT40 TDP1 no CPT	DT40 TDP1 CPT	12-LOX inh
COc1ccc(C2c3ccc(O)cc3Oc3ncn4nc(-c5ccncc5)nc4c32)cc1OC (centres undefined)	0	-70	0	23µM	?	0
CCCNC(=O)c1c[nH]c2ccc(S(=O)(=O)N(C)c3ccc(OCC)cc3)cc2c1=O	0	0	0	23µM	?	0
O=C(Nc1ccncc1)C1CC(=O)N(c2ccccc2)C1 (centres undefined)	0	0	0	0	0	0
Cc1nc(N2N=C(c3ccc(Cl)cc3)CC2c2ccco2)sc1C(=O)N(C)C (centres undefined)	0	?	?	16µM	21µM	?
Cc1ccc(NS(=O)(=O)c2ccc(OCC(=O)NCc3ccccn3)cc2)cc1	0	0	0	4.6µM	3.7µM	0
O=C(C1CCCCC1)N1CCN=C1SCc1cccc([N+](=O)[O-])c1	0	-94	0	?	?	0
COc1cc(SC)ccc1C(=O)NCc1ccccc1	0	0	0	0	0	0
CC(C)=CCC/C(C)=C/CNC(=O)C[C@H]1C[C@H](C(=O)N2CCOCC2)[C@@]2(C)c3[nH]c4ccc(Cl)cc4c3CCN2C1=O	0	-65.1	0	?	23.1µM	?
COc1cc2nc(NC3CCN(C)CC3)nc(NC3CCN(C)CC3)c2cc1OC	0	-	0	?	?	-
C[C@@H]1CN([C@@H](C)CO)C(=O)c2cc(NC(=O)C3CC3)ccc2O[C@@H]1CN(C)Cc1ccc(Cl)c(Cl)c1	0	?	?	23.1µM	20.6µM	0
O=C(c1ccc2nccnc2c1)N1CCC2(CC1)Nc1ccccc1NC2=O	-	-	-	-	-	0
O=C(/C=C/c1ccncc1)c1cc(Cl)ccc1O	0	-66.8	0	?	0	0
O=C(NC12CC3CC(CC(C3)C1)C2)C1CC=CCC1 (centres undefined)	-	-	-	-	-	0
O=C(CSc1ccc(Br)cc1)c1cccc2ccccc12	-	-	-	-	-	0
CCCCCCCCCCS(=O)(=O)N/N=C/c1ccccc1[N+](=O)[O-]	-	-	-	-	-	0
OC(c1ccc(F)cc1)c1nc(-c2cncnc2)cs1 (centres undefined)	0	-86	0	0	?	0
COc1ccc(C(=O)/C=C/c2ccc(OC)cc2OC)c(O)c1	0	0	0	?	?	0
C[C@H](CO)N1C[C@H](C)[C@@H](CN(C)Cc2ccc(Cl)c(Cl)c2)Oc2c(NS(=O)(=O)c3ccc(F)cc3)cccc2C1=O	?	-82.2	?	23.1µM	?	0
N#Cc1nc(/C=C/c2cccs2)oc1NCCCn1ccnc1	-	-	-	-	-	0
Cc1csc(/C(=N\O)c2csc(C)n2)n1	?	0	16µM	?	0	0
CCOc1ccc(S(=O)(=O)NCCc2sc(-c3ccc(OC)cc3)nc2C)cc1	-	-	-	-	-	0
COc1ccc2oc(C(=O)Nc3nc4ccccc4[nH]3)c(C)c2c1	0	0	0	10µM	21µM	0
COc1ccc(N2CCN(c3ncnc4onc(-c5ccc(F)cc5)c34)CC2)cc1	-	-	-	?	?	0
CCOC(=O)C1(Cc2ccccc2C)CCCN(Cc2nccn2CC)C1 (centres undefined)	-	-	-	-	-	0
